{"source": "PubChem BioAssay AID1347147", "about": "(National Center for Advancing Translational Sciences (NCATS), 2019)", "note": "Records with an inconclusive call do not appear. A call without a number means that no potency is given here. Calls of active or inactive are those of the source. Calls come from the whole dose curve; as a rule, active = well fitted inhibition curve with a large enough effect; inconclusive = small, poorly fitted or top-dose-only effect; inactive = no such curve, though single readings can be large or run the other way. Potency is the fitted concentration of half-maximal effect."}
{"molecular_target": "N-terminal Xaa-Pro-Lys N-methyltransferase 1 (Homo sapiens) (UniProt Q9BV86)", "sequence (Q9BV86 whole entry, looked up)": "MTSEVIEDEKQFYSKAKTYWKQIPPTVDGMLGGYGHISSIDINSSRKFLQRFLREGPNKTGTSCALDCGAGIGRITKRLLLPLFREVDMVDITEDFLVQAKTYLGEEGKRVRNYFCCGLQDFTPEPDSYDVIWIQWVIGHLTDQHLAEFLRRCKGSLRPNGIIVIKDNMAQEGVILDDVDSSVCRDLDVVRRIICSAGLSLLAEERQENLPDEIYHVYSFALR", "assay": "qHTS Assay for Inhibitors of N-terminal methyltransferase 1 (NTMT1): MTaseGlo Confirmatory Screen, Round 2", "conditions": "NTMT1 enzyme, MTase-Glo SAH luminescence; series mostly up to 57.4 µM", "method_in_brief": "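NTMT1 (125 nM) with 100 µM SAM was preincubated ~15 min with compound, then 1 µM SPKRIA peptide was added for 30 min at RT. SAH was detected by MTase-Glo luminescence, normalized to no-enzyme and DMSO controls, and fitted to a 4-parameter Hill equation.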"}
{"smiles": "CSc1nc(N)c2ncn([C@@H]3O[C@H](COP(=O)(O)OP(=O)(O)OP(=O)(O)O)[C@@H](O)[C@H]3O)c2n1", "Potency": "inactive"}
{"smiles": "Cc1cccc(C2CN(C)CCc3c2cc(O)c(O)c3Cl)c1", "note": "(stereo not drawn)", "Potency": "inactive"}
{"smiles": "Nc1ncnc2c1ncn2[C@@H]1O[C@H](CO)[C@@H](O)[C@H]1O", "Potency": "inactive"}
{"smiles": "Oc1ccc(O)cc1", "Potency": "inactive"}
{"smiles": "Cc1cc2c(cc1Cl)N(C(=O)Nc1ccc(Oc3cccnc3C)nc1)CC2", "Potency": "inactive"}
{"smiles": "CCN(CC)C(C)CN1c2ccccc2Sc2ccccc21", "note": "(stereo not drawn)", "Potency": "inactive"}
{"smiles": "CN(C)c1ccc(/C=C2\\C(=O)Nc3ccccc32)cc1", "Potency": "inactive"}
{"smiles": "Nc1ccc(CCNc2ncnc3c2ncn3C2OC(CO)C(O)C2O)cc1", "note": "(stereo not drawn)", "Potency": "inactive"}
{"smiles": "CN(C)CCCN1c2ccccc2Sc2ccc(C(F)(F)F)cc21", "Potency": "inactive"}
{"smiles": "O=Nc1ccc2oc(=O)ccc2c1", "Potency": "inactive"}
{"smiles": "CN(C)CCCc1cc(C(=O)Nc2ccc(-c3ccncc3)cc2)ccc1O", "Potency": "inactive"}
{"smiles": "N#C/C(=C\\c1ccc(O)c(O)c1)C(=O)Nc1ccccc1", "Potency": "inactive"}
{"smiles": "CNC(=O)c1cnn(-c2nc(N)c3ncn([C@@H]4O[C@H](CO)[C@@H](O)[C@H]4O)c3n2)c1", "Potency": "inactive"}
{"smiles": "COc1cc(CNC(=O)CCCCCCC(C)C)ccc1O", "Potency": "inactive"}
{"smiles": "Oc1ccc(C2CNCc3sccc32)cc1O", "note": "(stereo not drawn)", "Potency": "inactive"}
{"smiles": "COc1cc2c(NC3CCN(C)CC3)cc(N3CCCCN(C)CC3)cc2cc1OCCOCCN(C)C", "Potency": "inactive"}
{"smiles": "OC[C@H]1O[C@H](n2cnc3c(N[C@H]4CCC[C@@H]4O)ncnc32)[C@H](O)[C@@H]1O", "Potency": "inactive"}
{"smiles": "CC(C)=CCNc1ncnc2c1ncn2[C@@H]1O[C@H](CO)[C@@H](O)[C@H]1O", "Potency": "inactive"}
{"smiles": "Nc1ncnc2c1[nH]c(=S)n2C1OC(CO)C(O)C1O", "note": "(stereo not drawn)", "Potency": "inactive"}
{"smiles": "CCOC(=O)c1cnc2c(cnn2CC)c1NN=C(C)C", "Potency": "inactive"}
{"smiles": "CNCCc1cnc(CCC(c2ccccc2)c2ccccc2)[nH]1", "Potency": "inactive"}
{"smiles": "CCC(CC)n1ccc2c(C(=O)NCc3c(C)cc(C)[nH]c3=O)cc(C#N)cc21", "Potency": "inactive"}
{"smiles": "COC(=O)[C@@H]1[C@H]2C[C@H]3c4[nH]c5ccccc5c4CCN3C[C@@H]2CC[C@@H]1O", "Potency": "inactive"}
{"smiles": "Nc1ncnc2c1ncn2[C@H]1O[C@@H](CNS(=O)(=O)NC(=O)c2cccc(-c3noc(-c4ccccc4F)n3)c2)[C@H](O)[C@@H]1O", "Potency": "2 µM (active)"}
{"smiles": "N#CC(C#N)=C(N)/C(C#N)=C/c1ccc(O)cc1", "Potency": "inactive"}
{"smiles": "O=C(N[C@@H](Cc1ccccc1)C(=O)CCl)OCc1ccccc1", "Potency": "inactive"}
{"smiles": "Brc1c(Br)c(Br)c2[nH]cnc2c1Br", "Potency": "inactive"}
{"smiles": "O=c1c(-c2ccc(O)cc2)coc2cc(O)cc(O)c12", "Potency": "inactive"}
{"smiles": "Cc1ccc(O)c(N=Nc2ccccc2)n1", "Potency": "14.1 µM (active)"}
{"smiles": "Nc1nc(=S)c2ncn([C@H]3O[C@@H](CO)[C@@H](O)[C@@H]3O)c2[nH]1", "Potency": "inactive"}
{"smiles": "CCCCNc1ccc(C(=O)OCCN(C)C)cc1", "Potency": "inactive"}
{"smiles": "N[C@@H](Cc1ccc(O)c(O)c1)C(=O)O", "Potency": "inactive"}
{"smiles": "NC[C@@H]1O[C@H](c2ccccc2)Cc2c1ccc(O)c2O", "Potency": "inactive"}
{"smiles": "Nc1nc(Cl)nc2c1ncn2[C@@H]1O[C@H](CO)[C@@H](O)[C@H]1O", "Potency": "inactive"}
{"smiles": "N.N.O=C(O)C1(C(=O)O)CCC1.[Pt]", "Potency": "inactive"}
{"smiles": "Brc1c(NC2=NCCN2)ccc2nccnc12", "Potency": "inactive"}
{"smiles": "Nc1nc(=S)c2ncn([C@@H]3O[C@H](CO)[C@@H](O)[C@H]3O)c2[nH]1", "Potency": "inactive"}
{"smiles": "C#CCN(C)CCCOc1ccc(Cl)cc1Cl", "Potency": "inactive"}
